Hits are enriched below; roughly 3.5% of the tested compounds scored in any of these assays.
Mtb UGM inh: Mtb UDP-galactopyranose mutase inhibition | actives 0.06% (n = 320,000) | inhibition, % at 10 µM | AID 504406 | P9WIQ1 | purified UGM, fluorescence polarization probe displacement; in the data active = inhibition above about 10%, passing the limit was not always enough
Rv3671c inh: inhibits the M. tuberculosis serine protease Rv3671c; actives 0.048% (n = 320,000); inhibition, % at 5.96 µM; in the data active = inhibition above about 38%;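 note: extracellular domain of Rv3671c used as enzyme; 0% = enzyme with DMSO and 100% = no enzyme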
Target sequence (P9WHR9 whole entry, looked up, the tested form may be a part): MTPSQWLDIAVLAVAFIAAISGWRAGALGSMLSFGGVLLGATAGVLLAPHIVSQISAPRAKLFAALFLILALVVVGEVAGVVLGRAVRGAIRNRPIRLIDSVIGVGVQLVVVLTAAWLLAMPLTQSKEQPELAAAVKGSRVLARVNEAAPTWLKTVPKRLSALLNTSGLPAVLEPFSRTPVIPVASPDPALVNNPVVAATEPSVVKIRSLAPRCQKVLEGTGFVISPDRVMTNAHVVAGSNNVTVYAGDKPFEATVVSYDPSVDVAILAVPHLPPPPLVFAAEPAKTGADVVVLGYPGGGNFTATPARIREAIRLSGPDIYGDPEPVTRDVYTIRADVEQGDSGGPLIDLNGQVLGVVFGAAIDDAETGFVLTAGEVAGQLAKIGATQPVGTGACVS
FBA Mtb inh: Mtb fructose-bisphosphate aldolase inhibition | P9WQA3 | purified M. tuberculosis FBA, fluorescence read-out | inhibition, % at 1 µM | actives 2.3% (n = 360,000) | AID 588726;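 note: 0% = vehicle and 100% = reference inhibitor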
GDH-TPI counter-1: counter-screen for M. tuberculosis FBA inhibitors: GDH-TPI coupled enzymes | inhibition, % at 4.8 µM | GDH-TPI coupled enzyme counterscreen, NADH absorbance | actives 1.2% (n = 360,000); in the data active = inhibition above about 30%;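 note: 0% = DMSO wells and 100% = wells lacking the enzyme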
Mtb hypoxia rep: inhibitors of hypoxia-regulated fluorescent reporter in Mycobacterium tuberculosis. M. tuberculosis hypoxia-regulated fluorescent reporter, fluorescence. fluorescence inhibition, % (no concentration beside the values). actives 0.1% (n = 300,000); in the data active = fluorescence inhibition mostly above about 23%, no sharp cut-off; inactive = mostly below about 17%
FadD28 FP inh: blocks FadD28 binding to the bisubstrate probe | fluorescence polarization | inhibition, % at 12.5 µM | actives 0.22% (n = 360,000) | AID 588549; in the data active = inhibition above about 8.5%, passing the limit was not always enough
Mtb FBA confirm: confirmation of M. tuberculosis fructose-bisphosphate aldolase inhibitors | shares compounds with FBA Mtb inh | purified M. tuberculosis FBA, fluorescence read-out | inhibition, % at 1 µM | actives 78% (n = 5,600);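 note: 0% = vehicle wells and 100% = reference inhibitor wells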
GDH-TPI counter-2: inhibits GDH-TPI coupling enzymes, flagging Mtb FBA hits | inhibition, % at 1 µM | GDH-TPI coupled enzyme counterscreen, fluorescence | shares compounds with FBA Mtb inh | actives 81% (n = 5,600) | AID 652141; in the data active = inhibition above about 10%
* hit, by the source's call. Cut-off read from the data, not from the text of the source, unless noted: active = inhibition above about 27%; inactive = the rest.

Results for Cc1cc2cc3c(C)cc(=O)oc3c(C)c2o1 ?
Mtb UGM inh: -1; Rv3671c inh: 0; FBA Mtb inh: 6; GDH-TPI counter-1: -1; Mtb hypoxia rep: 13; FadD28 FP inh: 2

Results for O=C(c1cc(-c2cccs2)nc2ccccc12)N1CCN(CCO)CC1 ?
FBA Mtb inh: 99*; GDH-TPI counter-1: 8; Mtb hypoxia rep: 5; FadD28 FP inh: -4; Mtb FBA confirm: active; GDH-TPI counter-2: active

What do the screens show for `COc1ccc(-c2cn3cccnc3n2)cc1NC(=O)c1ccc(Br)o1`?
Mtb UGM inh: 0; Rv3671c inh: -6; FBA Mtb inh: 30*; GDH-TPI counter-1: 13; Mtb hypoxia rep: 22; FadD28 FP inh: -6; Mtb FBA confirm: 9; GDH-TPI counter-2: 5

Results for Cc1c(OCc2nn[nH]n2)ccc2c3c(c(=O)oc12)CCC(C)C3 (centres undefined) ?
Mtb UGM inh: 4; Rv3671c inh: -3; FBA Mtb inh: 107*; GDH-TPI counter-1: 27; Mtb hypoxia rep: -1; FadD28 FP inh: -18; Mtb FBA confirm: active; GDH-TPI counter-2: 155*

Results for Cc1ccccc1OCC(=O)NN=C1SCC(=O)N1Cc1ccccc1 ?
Mtb hypoxia rep: -1

How did COc1ccc(-c2nnc(NC(=O)C(C)C)s2)c(OC)c1 do in these assays?
Mtb UGM inh: -2; Rv3671c inh: -4; FBA Mtb inh: 36*; GDH-TPI counter-1: 18; Mtb hypoxia rep: 2; FadD28 FP inh: 0; Mtb FBA confirm: 101*; GDH-TPI counter-2: 102*

Results for Nc1nccnc1C(=O)OCC(=O)NC1CCCc2ccccc21 (centres undefined) ?
Mtb UGM inh: 1; Rv3671c inh: 1; FBA Mtb inh: 95*; GDH-TPI counter-1: 5; Mtb hypoxia rep: 10; FadD28 FP inh: -3; Mtb FBA confirm: 110*; GDH-TPI counter-2: 97*

Results for CCOC(=O)COc1ccccc1C1Nc2ccccc2C(=O)N1c1cccc(Cl)c1 (centres undefined) ?
Mtb UGM inh: 2; Rv3671c inh: 0; FBA Mtb inh: 36*; GDH-TPI counter-1: 6; Mtb hypoxia rep: -11; FadD28 FP inh: -4; Mtb FBA confirm: active; GDH-TPI counter-2: active

Results for CCOc1cc(S(=O)(=O)NCc2ccccc2)c(OCC)cc1-n1cnnn1 ?
Mtb UGM inh: -3; Rv3671c inh: 5; FBA Mtb inh: 49*; GDH-TPI counter-1: -7; Mtb hypoxia rep: -11; FadD28 FP inh: -2; Mtb FBA confirm: 132*; GDH-TPI counter-2: 111*

What do the screens show for `O=C1CCCC2=C1C(c1ccco1)Nc1ccc3ccccc3c12` (centres undefined)?
Mtb UGM inh: -1; Rv3671c inh: 7; FBA Mtb inh: 95*; GDH-TPI counter-1: 22; FadD28 FP inh: 2; Mtb FBA confirm: 110*; GDH-TPI counter-2: 77*

How did CC(=NNC(=O)CCC(=O)NCc1ccccc1)c1ccc([N+](=O)[O-])cc1 do in these assays?
Mtb hypoxia rep: 6

Results for O=C1OCC2=C1C(c1ccc(F)cc1)c1cc3c(cc1N2)OCCO3 (centres undefined) ?
FBA Mtb inh: 74*; GDH-TPI counter-1: 37*; Mtb hypoxia rep: 7; FadD28 FP inh: -2; Mtb FBA confirm: active; GDH-TPI counter-2: 137*

Results for c1ccc(C2=NN(c3ccccc3)CC2)cc1 ?
Mtb UGM inh: -2; Rv3671c inh: 3; FBA Mtb inh: 49*; GDH-TPI counter-1: 25; Mtb hypoxia rep: 2; FadD28 FP inh: 0; Mtb FBA confirm: -2; GDH-TPI counter-2: -5

Results for CC(Cn1nnc([N+](=O)[O-])n1)=NNC(=O)c1cccc(Cl)c1 ?
Mtb hypoxia rep: -1

How did COCCCn1cnc2c(c1=O)c1nc3ccccc3nc1n2-c1ccccc1 do in these assays?
Mtb UGM inh: -2; Rv3671c inh: 0; FBA Mtb inh: 7; GDH-TPI counter-1: 7; Mtb hypoxia rep: -2; FadD28 FP inh: -2

Results for Cc1ccc2oc(-c3cccc(NC(=O)Cc4cccs4)c3)nc2c1 ?
Mtb UGM inh: 1; Rv3671c inh: 1; FBA Mtb inh: 4; GDH-TPI counter-1: 7; Mtb hypoxia rep: -14; FadD28 FP inh: 0

What do the screens show for `O=C1OC(CN(Cc2ccccc2)Cc2ccccc2)CN1N=Cc1ccc([N+](=O)[O-])o1` (centres undefined)?
FBA Mtb inh: 1; GDH-TPI counter-1: 18; Mtb hypoxia rep: -1; FadD28 FP inh: -1

Results for Cn1c2ccsc2c2ncn(Cc3ccc(F)cc3)c(=O)c21 ?
Rv3671c inh: -1; FBA Mtb inh: 3; GDH-TPI counter-1: 7; Mtb hypoxia rep: -2; FadD28 FP inh: -1

Results for CCOc1ccc(Oc2c(C=NNC(=O)C3CC3)c(C)nn2-c2ccccc2)cc1 ?
Mtb hypoxia rep: 15

What do the screens show for `CCN(CCCNC(=O)CNC(=O)c1nn(-c2ccc(OC)c(OC)c2)c(=O)c2ccccc12)c1ccccc1`?
Mtb UGM inh: 2; Rv3671c inh: 3; FBA Mtb inh: 27*; GDH-TPI counter-1: 3; Mtb hypoxia rep: -1; FadD28 FP inh: 0; Mtb FBA confirm: 189*; GDH-TPI counter-2: 156*

What do the screens show for `C[C@@]12C(=O)Nc3ccccc3C(=O)N1C1c3cc(Cl)ccc3OCC1C2c1ccccc1` (some centres undefined)?
Mtb hypoxia rep: -3

How did CCc1c(C2(O)CCCCC2)[nH]c2cnccc12 do in these assays?
Mtb UGM inh: 2; Rv3671c inh: -6; FBA Mtb inh: 78*; GDH-TPI counter-1: 10; Mtb hypoxia rep: 12; FadD28 FP inh: 0; Mtb FBA confirm: active; GDH-TPI counter-2: 170*

Results for N#CC(=Cc1cccs1)C(=O)Nc1nccs1 ?
Mtb hypoxia rep: 0

What do the screens show for `O=C(O)C1CCN(S(=O)(=O)c2cccs2)CC1`?
Mtb UGM inh: 3; Rv3671c inh: -14; FBA Mtb inh: 32*; GDH-TPI counter-1: -2; Mtb hypoxia rep: 4; FadD28 FP inh: -1; Mtb FBA confirm: 57*; GDH-TPI counter-2: 36*

Results for CCOC(=O)CC(=O)CSc1nc2c(c(C)c1C#N)CCC2 ?
Mtb UGM inh: -4; Rv3671c inh: 3; FBA Mtb inh: 31*; GDH-TPI counter-1: 3; FadD28 FP inh: -3; Mtb FBA confirm: 82*; GDH-TPI counter-2: 47*

What do the screens show for `C1=C[C@@H]2CCN(Cc3ccccc3)Cc3cccc(c32)C1`?
Mtb UGM inh: 2; Rv3671c inh: -5; FBA Mtb inh: 28*; GDH-TPI counter-1: 18; FadD28 FP inh: 1; Mtb FBA confirm: active; GDH-TPI counter-2: active

How did Cc1cc(OCC(=O)NC2CC2)c2c(C)c(C)c(=O)oc2c1 do in these assays?
Mtb UGM inh: -1; Rv3671c inh: 3; FBA Mtb inh: 76*; GDH-TPI counter-1: 14; Mtb hypoxia rep: 0; FadD28 FP inh: -2; Mtb FBA confirm: 53*; GDH-TPI counter-2: 45*

How did O=c1ccc2cc(OC3OC(CO)C(O)C(O)C3O)c(O)cc2o1 (centres undefined) do in these assays?
Mtb hypoxia rep: -6
